# Assay results taken from PubChem BioAssay (NCI).
# The panel holds about 79,000 compounds, 15% with a hit somewhere; the sample as a whole holds those more often. Values without a mark were called inactive. Active and inactive are the calls of the source. Cut-off read from the data, not from the text of the source: active = growth inhibition above about 70%; inactive = the rest.
# Experiments:
# [1] = NCI Yeast Anticancer Drug Screen. Data for the mec2-1 strain (AID 157); conditions: S. cerevisiae mec2-1 strain, active compounds read high
# Procedure, shortened: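 Yeast mec2-1 mutant treated with compound. Readout: growth inhibition vs vehicle controls.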
# [2] = NCI Yeast Anticancer Drug Screen. Data for the rad14 strain (AID 159);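 note: 0% = growth of vehicle-treated control cultures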; conditions: S. cerevisiae rad14 strain growth inhibition, active compounds read high
# Procedure, shortened: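 Compound-treated yeast with a defined DNA-repair lesion; growth inhibition normalised to vehicle-treated cultures.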
# [3] = NCI Yeast Anticancer Drug Screen. Data for the sgs1 mgt1 strain (AID 161);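 note: 0% = growth of cultures given vehicle only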; conditions: S. cerevisiae sgs1 mgt1 strain, active compounds read high
# Procedure, shortened: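 Read-out: growth inhibition vs vehicle controls. Cells: mutant yeast strain deficient in DNA damage repair.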
# [4] = NCI Yeast Anticancer Drug Screen. Data for the CLN2oe strain (AID 163);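 note: 0% = growth of vehicle-only control cultures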; conditions: S. cerevisiae CLN2oe strain, active compounds read high
# Procedure, shortened: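 Read-out: yeast growth inhibition, expressed relative to vehicle-only controls. The strain bears an engineered cell-cycle alteration.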
# [5] = NCI Yeast Anticancer Drug Screen. Data for the cln2 rad14 strain (AID 165);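 note: 0% = growth equal to vehicle treated cultures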; conditions: S. cerevisiae cln2 rad14 strain, active compounds read high
# Procedure, shortened: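 cln2 rad14 yeast strain; compound exposure; growth inhibition read vs vehicle controls.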
# [6] = NCI Yeast Anticancer Drug Screen. Data for the bub3 strain (AID 167); conditions: S. cerevisiae bub3 mutant strain, active compounds read high
# Procedure, shortened: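 Growth of a checkpoint-deficient yeast mutant is measured after compound exposure. Values represent inhibition relative to vehicle.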
# [7] = NCI Yeast Anticancer Drug Screen. Data for the wt2 strain (AID 169);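 note: 0% = growth of vehicle-treated yeast cultures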; conditions: S. cerevisiae wt2 strain growth inhibition, active compounds read high
# Procedure, shortened: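 Read-out: growth inhibition versus vehicle-treated control cultures after compound exposure of the yeast strain.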
# [8] = NCI Yeast Anticancer Drug Screen. Data for the mlh1 strain (AID 171);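 note: 0% = growth of vehicle-treated control cultures of the same strain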; conditions: S. cerevisiae mlh1 strain growth inhibition, active compounds read high
# Procedure, shortened: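 Read-out: growth inhibition versus vehicle controls. Strain: engineered yeast with a defined DNA repair or cell cycle defect, compound-treated.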
# [9] = NCI Yeast Anticancer Drug Screen. Data for the sgs1 strain (AID 173);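 note: 0% = growth of vehicle-only control cultures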; conditions: S. cerevisiae sgs1 mutant, active compounds read high
# Procedure, shortened: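 Read-out: yeast growth inhibition relative to vehicle controls, following compound exposure of a strain with a defined DNA repair/cell cycle alteration.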
# [10] = NCI Yeast Anticancer Drug Screen. Data for the mlh1 rad18 strain (AID 175); conditions: S. cerevisiae mlh1 rad18 strain growth inhibition, active compounds read high
# Procedure, shortened: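 Yeast w/ defined DNA-repair lesions; compound exposure; growth vs vehicle controls → % inhibition.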
# [11] = NCI Yeast Anticancer Drug Screen. Data for the rad18 strain (AID 177); conditions: S. cerevisiae rad18 mutant growth inhibition, active compounds read high
# Procedure, shortened: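 Readout: growth inhibition vs vehicle controls. Cells: genetically altered yeast strain, DNA repair defect.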
# [12] = NCI Yeast Anticancer Drug Screen. Data for the rad52 strain (AID 147);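 note: 0% = growth of vehicle-treated control cultures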; conditions: S. cerevisiae rad52 mutant growth inhibition, active compounds read high
# Procedure, shortened: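 Read-out: growth inhibition versus vehicle-treated controls. Cells were a DNA repair-deficient yeast strain treated with compounds.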
# [13] = NCI Yeast Anticancer Drug Screen. Data for the wt1 strain (AID 149);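 note: 0% = growth of vehicle-treated wt1 cultures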; conditions: S. cerevisiae wt1 strain (SPY 50644) growth inhibition, active compounds read high
# Procedure, shortened: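 Readout: yeast growth inhibition, normalised to vehicle controls, in the wt1 strain exposed to test compounds.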
# [14] = NCI Yeast Anticancer Drug Screen. Data for the rad50EPP+ strain (AID 151);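 note: 0% = growth of vehicle-treated control cultures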; conditions: S. cerevisiae rad50 mutant strain, active compounds read high
# Procedure, shortened: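 Growth inhibition read against vehicle controls in rad50EPP+ yeast, a strain altered in DNA damage repair, after compound exposure.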
# [15] = NCI Yeast Anticancer Drug Screen. Data for the mgt1 strain (AID 153); conditions: S. cerevisiae mgt1 mutant growth inhibition, active compounds read high
# Procedure, shortened: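 mgt1 yeast grown with test compound; read-out is growth inhibition versus vehicle-treated cultures.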
# [16] = NCI Yeast Anticancer Drug Screen. Data for the rad50 strain (AID 155);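 note: 0% = growth of vehicle-only cultures of the same strain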; conditions: S. cerevisiae rad50 strain growth inhibition, active compounds read high
# Procedure, shortened: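 Compounds were tested on a yeast strain with an engineered DNA damage repair alteration; the reported value is growth inhibition normalised to vehicle treatment.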
# [17] = at 5.0 µM (retest, dose inferred, filed as 0.5)
# [18] = at 50.0 µM (retest, dose inferred, filed as 5.0)
smiles,measurement,setting,value
CCC(C)(C)c1ccc(Oc2cccc(C(=O)O)c2)cc1,growth inhibition,[1]; [17],19%
same,growth inhibition,[1]; at 11.0 µM,25%
same,growth inhibition,[1]; at 33.0 µM,70% (active)
same,growth inhibition,[1]; [18],48%
same,growth inhibition,[1]; at 50.0 µM,78.8% (active)
same,growth inhibition,[1]; at 100.0 µM,96% (active)
same,growth inhibition,[2]; at 1.2 µM,-6%
same,growth inhibition,[2]; at 3.7 µM,-14%
same,growth inhibition,[2]; at 11.0 µM,2%
same,growth inhibition,[2]; at 33.0 µM,54%
same,growth inhibition,[2]; at 100.0 µM,72% (active)
same,growth inhibition,[3]; [17],-1%
same,growth inhibition,[3]; [18],9%
same,growth inhibition,[3]; at 50.0 µM,58.2%
same,growth inhibition,[4]; at 1.2 µM,-4%
same,growth inhibition,[4]; at 3.7 µM,-4%
same,growth inhibition,[4]; at 11.0 µM,24%
same,growth inhibition,[4]; at 33.0 µM,84% (active)
same,growth inhibition,[4]; at 100.0 µM,84% (active)
same,growth inhibition,[5]; [17],-27%
same,growth inhibition,[5]; [18],30%
same,growth inhibition,[5]; at 50.0 µM,88% (active)
same,growth inhibition,[6]; at 1.2 µM,-8%
same,growth inhibition,[6]; at 3.7 µM,-2%
same,growth inhibition,[6]; [17],-17%
same,growth inhibition,[6]; at 11.0 µM,23%
same,growth inhibition,[6]; at 33.0 µM,68%
same,growth inhibition,[6]; [18],32%
same,growth inhibition,[6]; at 50.0 µM,71.8% (active)
same,growth inhibition,[6]; at 100.0 µM,84% (active)
same,growth inhibition,[7]; at 1.2 µM,-4%
same,growth inhibition,[7]; at 3.7 µM,-4%
same,growth inhibition,[7]; at 11.0 µM,7%
same,growth inhibition,[7]; at 33.0 µM,46%
same,growth inhibition,[7]; at 100.0 µM,62%
same,growth inhibition,[8]; at 1.2 µM,1%
same,growth inhibition,[8]; at 3.7 µM,-1%
same,growth inhibition,[8]; at 11.0 µM,14%
same,growth inhibition,[8]; at 33.0 µM,31%
same,growth inhibition,[8]; at 100.0 µM,96% (active)
same,growth inhibition,[9]; at 1.2 µM,6%
same,growth inhibition,[9]; at 3.7 µM,10%
same,growth inhibition,[9]; at 11.0 µM,28%
same,growth inhibition,[9]; at 33.0 µM,54%
same,growth inhibition,[9]; at 100.0 µM,68%
same,growth inhibition,[10]; [17],10%
same,growth inhibition,[10]; [18],36%
same,growth inhibition,[10]; at 50.0 µM,86.7% (active)
same,growth inhibition,[11]; at 1.2 µM,8%
same,growth inhibition,[11]; at 3.7 µM,3%
same,growth inhibition,[11]; at 11.0 µM,17%
same,growth inhibition,[11]; at 33.0 µM,49%
same,growth inhibition,[11]; at 100.0 µM,69%
CC(C)(C)[Si](C)(C)OCC1CCC(n2cnc3c(NC(=O)c4ccccc4)ncnc32)O1 (stereo unspecified),growth inhibition,[12]; at 1.2 µM,-2%
same,growth inhibition,[12]; at 3.7 µM,-3%
same,growth inhibition,[12]; at 11.0 µM,-2%
same,growth inhibition,[12]; at 33.0 µM,-1%
same,growth inhibition,[12]; at 100.0 µM,-2%
same,growth inhibition,[13]; at 1.2 µM,0%
same,growth inhibition,[13]; at 3.7 µM,0%
same,growth inhibition,[13]; at 11.0 µM,0%
same,growth inhibition,[13]; at 33.0 µM,4%
same,growth inhibition,[13]; at 100.0 µM,-2%
same,growth inhibition,[14]; at 1.2 µM,-3%
same,growth inhibition,[14]; at 3.7 µM,-2%
same,growth inhibition,[14]; at 11.0 µM,1%
same,growth inhibition,[14]; at 33.0 µM,5%
same,growth inhibition,[14]; at 100.0 µM,5%
same,growth inhibition,[15]; at 1.2 µM,-3%
same,growth inhibition,[15]; at 3.7 µM,-6%
same,growth inhibition,[15]; at 11.0 µM,0%
same,growth inhibition,[15]; at 33.0 µM,0%
same,growth inhibition,[15]; at 100.0 µM,-2%
same,growth inhibition,[16]; at 1.2 µM,1%
same,growth inhibition,[16]; at 3.7 µM,-49%
same,growth inhibition,[16]; [17],0%
same,growth inhibition,[16]; at 11.0 µM,-28%
same,growth inhibition,[16]; at 33.0 µM,2%
same,growth inhibition,[16]; [18],31%
same,growth inhibition,[16]; at 50.0 µM,87.5% (active)
same,growth inhibition,[16]; at 100.0 µM,1%
same,growth inhibition,[1]; at 1.2 µM,-3%
same,growth inhibition,[1]; at 3.7 µM,0%
same,growth inhibition,[1]; [17],-2%
same,growth inhibition,[1]; at 11.0 µM,-1%
same,growth inhibition,[1]; at 33.0 µM,0%
same,growth inhibition,[1]; [18],49%
same,growth inhibition,[1]; at 50.0 µM,90% (active)
same,growth inhibition,[1]; at 100.0 µM,0%
same,growth inhibition,[2]; at 1.2 µM,-1%
same,growth inhibition,[2]; at 3.7 µM,-2%
same,growth inhibition,[2]; at 11.0 µM,3%
same,growth inhibition,[2]; at 33.0 µM,3%
same,growth inhibition,[2]; at 100.0 µM,2%
same,growth inhibition,[3]; [17],-1%
same,growth inhibition,[3]; [18],6%
same,growth inhibition,[3]; at 50.0 µM,27.2%
same,growth inhibition,[4]; at 1.2 µM,-2%
same,growth inhibition,[4]; at 3.7 µM,0%
same,growth inhibition,[4]; at 11.0 µM,5%
same,growth inhibition,[4]; at 33.0 µM,-1%
same,growth inhibition,[4]; at 100.0 µM,-4%
same,growth inhibition,[5]; [17],-4%
same,growth inhibition,[5]; [18],30%
same,growth inhibition,[5]; at 50.0 µM,42.2%
same,growth inhibition,[6]; at 1.2 µM,2%
same,growth inhibition,[6]; at 3.7 µM,0%
same,growth inhibition,[6]; [17],-2%
same,growth inhibition,[6]; at 11.0 µM,1%
same,growth inhibition,[6]; at 33.0 µM,-2%
same,growth inhibition,[6]; [18],30%
same,growth inhibition,[6]; at 50.0 µM,23.1%
same,growth inhibition,[6]; at 100.0 µM,-4%
same,growth inhibition,[7]; at 1.2 µM,-1%
same,growth inhibition,[7]; at 3.7 µM,7%
same,growth inhibition,[7]; at 11.0 µM,-2%
same,growth inhibition,[7]; at 33.0 µM,5%
same,growth inhibition,[7]; at 100.0 µM,-1%
same,growth inhibition,[8]; at 1.2 µM,0%
same,growth inhibition,[8]; at 3.7 µM,-3%
same,growth inhibition,[8]; at 11.0 µM,-1%
same,growth inhibition,[8]; at 33.0 µM,-1%
same,growth inhibition,[8]; at 100.0 µM,-1%
same,growth inhibition,[9]; at 1.2 µM,-2%
same,growth inhibition,[9]; at 3.7 µM,-2%
same,growth inhibition,[9]; at 11.0 µM,0%
same,growth inhibition,[9]; at 33.0 µM,1%
same,growth inhibition,[9]; at 100.0 µM,0%
same,growth inhibition,[10]; [17],-5%
same,growth inhibition,[10]; [18],47%
same,growth inhibition,[10]; at 50.0 µM,80.9% (active)
same,growth inhibition,[11]; at 1.2 µM,-3%
same,growth inhibition,[11]; at 3.7 µM,2%
same,growth inhibition,[11]; at 11.0 µM,-1%
same,growth inhibition,[11]; at 33.0 µM,1%
same,growth inhibition,[11]; at 100.0 µM,-1%
